Data from the supplement of paper PMC10849652.
Targets with a hit are over-represented here; the source holds about 8,800 in all. About 0.5% of all pairs of compound and target were hits.

Columns and labels:
Assay in all cases: log2 fold change, soluble protein after heating vs DMSO (PISA); higher = thermal stabilisation; K562 lysate, 10 uM; active = over 0.2 and 3.5 SD of the protein, either way, in both replicates (recomputed)
vemurafenib = compound: CCCS(=O)(=O)Nc1ccc(F)c(C(=O)c2c[nH]c3ncc(-c4ccc(Cl)cc4)cc23)c1F [vemurafenib]
Outline: (§1)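 To prepare the extract, K562 pellets were dounce-homogenised in PBS pH 7.4 with 1 mM MgCl2, giving crude material at 1 mg/mL protein. This was treated with 10 μM compound for 30 min, then heated in aliquots for 3 min over 48°C-58°C before pooling and addition of NP-40 to 0.5% at 4°C. Centrifugation at 21,000xg for 90 min left soluble protein in the supernatant, which TMTpro 16plex LC-MS/MS quantified with equalised channel sums. Results are log-two fold changes in thermal stability compared with solvent controls, from duplicates.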

[1] = compound: CCCS(=O)(=O)Nc1ccc(F)c(C(=O)c2c[nH]c3ncc(Cl)cc23)c1F
Outline: as §1

barasertib = compound: CCN(CCCOc1ccc2c(Nc3cc(CC(=O)Nc4cccc(F)c4)[nH]n3)ncnc2c1)CCOP(=O)(O)O [barasertib]
Outline: as §1

[2] = compound: CC[C@@H]1C(=O)N(C)c2cnc(Nc3ccc(C(=O)NC4CCN(C)CC4)cc3OC)nc2N1C1CCCC1
Outline: as §1

volasertib = compound: CC[C@@H]1C(=O)N(C)c2cnc(Nc3ccc(C(=O)N[C@H]4CC[C@H](N5CCN(CC6CC6)CC5)CC4)cc3OC)nc2N1C(C)C [volasertib]
Outline: as §1

[3] = compound: CCn1c(C(=O)N(C2CC2)C2CC2)cc2c3c(ncn3C)c(Nc3cc(C)n(C)n3)nc21
Outline: as §1

[4] = compound: CCn1cc(-c2ccnc3[nH]c(-c4cccc(CN(C)C)c4)cc23)c(-c2ccc(NC(=O)N(C)C)cc2)n1
Outline: as §1

[5] = compound: CN1CCC(CNc2ccc3ncc(-c4cccc(OC(F)(F)F)c4)n3n2)CC1
Outline: as §1

saracatinib = compound: CN1CCN(CCOc2cc(OC3CCOCC3)c3c(Nc4c(Cl)ccc5c4OCO5)ncnc3c2)CC1 [saracatinib]
Outline: as §1

sotrastaurin = compound: CN1CCN(c2nc(C3=C(c4c[nH]c5ccccc45)C(=O)NC3=O)c3ccccc3n2)CC1 [sotrastaurin]
Outline: as §1

alvocidib = compound: CN1CC[C@H](c2c(O)cc(O)c3c(=O)cc(-c4ccccc4Cl)oc23)[C@H](O)C1 [alvocidib]
Outline: as §1

Tubastatin A = compound: CN1CCc2c(c3ccccc3n2Cc2ccc(C(=O)NO)cc2)C1 [Tubastatin A]
Outline: as §1

[6] = compound: CNC(=O)C1=CC=CC=C1NC2=NC(=NC=C2Cl)NC3=C(C=C(C=C3)N4CCOCC4)OC
Outline: as §1

defactinib = compound: CNC(=O)c1ccc(Nc2ncc(C(F)(F)F)c(NCc3nccnc3N(C)S(C)(=O)=O)n2)cc1 [defactinib]
Outline: as §1

[7] = compound: CNc1nc(-c2ccc3c(N)n[nH]c3c2)cc(N2C[C@@H](C(=O)NC3CCCCC3)CC[C@H]2C)n1
Outline: as §1

encorafenib = compound: COC(=O)N[C@@H](C)CNc1nccc(-c2cn(C(C)C)nc2-c2cc(Cl)cc(NS(C)(=O)=O)c2F)n1 [encorafenib]
Outline: as §1

[8] = compound: COC(=O)[C@H](CCSC)NC(=O)C1=C(C=C(C=C1)NC[C@H](CS)N)C2=CC=CC=C2
Outline: as §1

alisertib = compound: COc1cc(Nc2ncc3c(n2)-c2ccc(Cl)cc2C(c2c(F)cccc2OC)=NC3)ccc1C(=O)O [alisertib]
Outline: as §1

[9] = compound: COc1cc2nc(-c3cc(F)ccc3O)nc(N[C@@H]3CNC[C@H]3C(C)(C)O)c2cc1OC
Outline: as §1

gefitinib = compound: COc1cc2ncnc(Nc3ccc(F)c(Cl)c3)c2cc1OCCCN1CCOCC1 [gefitinib]
Outline: as §1

Measured: log2 fold change

KIF4B (UniProt Q2VIQ3)
UniProt Q2VIQ3, sequence (Q2VIQ3 whole entry, looked up): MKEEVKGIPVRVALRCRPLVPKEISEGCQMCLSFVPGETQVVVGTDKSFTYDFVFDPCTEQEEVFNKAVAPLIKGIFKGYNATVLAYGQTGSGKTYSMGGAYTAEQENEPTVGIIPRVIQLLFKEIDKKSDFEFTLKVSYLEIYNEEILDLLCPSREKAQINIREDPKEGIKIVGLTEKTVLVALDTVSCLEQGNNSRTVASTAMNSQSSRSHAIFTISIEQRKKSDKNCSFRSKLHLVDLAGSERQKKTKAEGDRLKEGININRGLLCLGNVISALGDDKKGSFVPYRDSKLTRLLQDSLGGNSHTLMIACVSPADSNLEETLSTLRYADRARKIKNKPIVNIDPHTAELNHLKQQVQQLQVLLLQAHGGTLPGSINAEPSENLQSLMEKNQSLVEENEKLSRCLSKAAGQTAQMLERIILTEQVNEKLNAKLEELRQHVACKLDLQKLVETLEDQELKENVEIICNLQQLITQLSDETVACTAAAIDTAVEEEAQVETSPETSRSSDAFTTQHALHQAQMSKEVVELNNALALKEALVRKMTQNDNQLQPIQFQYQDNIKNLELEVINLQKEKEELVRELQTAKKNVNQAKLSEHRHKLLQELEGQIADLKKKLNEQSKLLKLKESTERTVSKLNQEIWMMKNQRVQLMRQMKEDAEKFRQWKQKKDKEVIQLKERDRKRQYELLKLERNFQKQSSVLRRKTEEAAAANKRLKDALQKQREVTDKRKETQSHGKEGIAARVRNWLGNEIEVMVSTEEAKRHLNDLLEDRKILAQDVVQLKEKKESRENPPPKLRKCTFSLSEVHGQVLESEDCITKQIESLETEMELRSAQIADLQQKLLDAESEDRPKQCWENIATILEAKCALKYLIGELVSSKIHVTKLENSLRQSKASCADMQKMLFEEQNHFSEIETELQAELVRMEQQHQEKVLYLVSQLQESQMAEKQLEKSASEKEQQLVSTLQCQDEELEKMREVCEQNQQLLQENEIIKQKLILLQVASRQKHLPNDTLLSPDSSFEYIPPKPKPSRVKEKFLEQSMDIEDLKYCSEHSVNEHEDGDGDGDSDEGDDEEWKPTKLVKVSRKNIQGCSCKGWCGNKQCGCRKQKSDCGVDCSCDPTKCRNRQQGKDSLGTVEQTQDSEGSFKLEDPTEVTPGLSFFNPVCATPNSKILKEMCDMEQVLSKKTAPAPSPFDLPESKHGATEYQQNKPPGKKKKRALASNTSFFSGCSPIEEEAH
active: Tubastatin A -0.207
inactive: vemurafenib -0.026 | [1] 0.047 | barasertib -0.015 | [2] -0.102 | volasertib -0.003 | [3] 0.009 | [4] 0.007 | [5] -0.073 | saracatinib -0.002 | sotrastaurin -0.01 | alvocidib -0.01 | [6] 0.024 | defactinib 0.008 | [7] -0.039 | encorafenib 0.034 | [8] 0.146 | alisertib -0.018 | [9] -0.006 | gefitinib -0.018

MED14 (UniProt O60244)
UniProt O60244, sequence (O60244 whole entry, looked up): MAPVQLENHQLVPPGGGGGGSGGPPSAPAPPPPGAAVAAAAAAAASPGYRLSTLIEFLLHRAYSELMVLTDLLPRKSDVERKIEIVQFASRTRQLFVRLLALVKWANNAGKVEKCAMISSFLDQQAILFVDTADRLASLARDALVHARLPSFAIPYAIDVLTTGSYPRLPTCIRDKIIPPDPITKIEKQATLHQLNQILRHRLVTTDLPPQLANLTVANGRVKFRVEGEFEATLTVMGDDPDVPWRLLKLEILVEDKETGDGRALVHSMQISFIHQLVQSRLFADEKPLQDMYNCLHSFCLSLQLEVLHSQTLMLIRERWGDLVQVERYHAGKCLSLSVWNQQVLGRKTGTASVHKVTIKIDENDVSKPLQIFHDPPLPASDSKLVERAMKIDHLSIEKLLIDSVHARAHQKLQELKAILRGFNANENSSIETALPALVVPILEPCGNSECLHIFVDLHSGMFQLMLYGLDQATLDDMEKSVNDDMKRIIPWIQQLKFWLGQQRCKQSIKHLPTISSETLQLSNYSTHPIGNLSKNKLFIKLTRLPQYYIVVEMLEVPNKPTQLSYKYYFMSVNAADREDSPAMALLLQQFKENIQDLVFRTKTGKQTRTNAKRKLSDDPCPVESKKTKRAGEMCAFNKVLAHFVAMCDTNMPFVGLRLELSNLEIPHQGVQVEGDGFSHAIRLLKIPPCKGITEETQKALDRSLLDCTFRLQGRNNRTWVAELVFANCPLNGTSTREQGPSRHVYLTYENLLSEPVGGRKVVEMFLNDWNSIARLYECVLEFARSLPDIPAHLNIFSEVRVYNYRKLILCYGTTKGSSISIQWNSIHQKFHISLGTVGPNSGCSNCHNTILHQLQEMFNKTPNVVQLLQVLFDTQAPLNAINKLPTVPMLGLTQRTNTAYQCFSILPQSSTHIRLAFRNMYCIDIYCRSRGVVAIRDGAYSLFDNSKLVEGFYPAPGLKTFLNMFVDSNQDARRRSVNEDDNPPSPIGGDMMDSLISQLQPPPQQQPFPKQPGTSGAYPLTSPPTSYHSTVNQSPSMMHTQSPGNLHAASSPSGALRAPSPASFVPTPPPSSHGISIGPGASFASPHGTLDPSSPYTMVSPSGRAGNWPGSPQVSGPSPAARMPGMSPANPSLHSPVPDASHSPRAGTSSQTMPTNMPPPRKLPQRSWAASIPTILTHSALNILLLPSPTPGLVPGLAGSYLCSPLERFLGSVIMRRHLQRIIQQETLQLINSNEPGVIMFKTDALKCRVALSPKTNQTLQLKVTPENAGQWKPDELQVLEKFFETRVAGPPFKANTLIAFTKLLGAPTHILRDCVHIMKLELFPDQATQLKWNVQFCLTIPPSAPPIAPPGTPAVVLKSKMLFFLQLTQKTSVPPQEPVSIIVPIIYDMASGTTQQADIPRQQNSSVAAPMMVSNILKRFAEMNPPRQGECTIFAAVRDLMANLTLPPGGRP
inactive: vemurafenib -0.078 | [1] 0.003 | barasertib 0.015 | [2] -0.084 | volasertib -0.023 | [3] 0.008 | [4] -0.008 | [5] 0.009 | saracatinib -0.001 | sotrastaurin 0.008 | alvocidib -0.017 | Tubastatin A -0.068 | [6] 0.051 | defactinib -0.008 | [7] 0.015 | encorafenib 0.012 | [8] 0.003 | alisertib -0.028 | [9] -0.018 | gefitinib 0.001

MAP2K5 (UniProt Q13163)
inactive: vemurafenib 0.207 | [1] 0.302 | barasertib 0.019 | [2] -0.148 | volasertib -0.311 | [3] -0.144 | [4] 0.15 | [5] -0.029 | saracatinib -0.079 | sotrastaurin 0.014 | alvocidib 0.067 | Tubastatin A -0.033 | [6] 0.086 | defactinib -0.026 | [7] 0.329 | encorafenib 0.149 | [8] -0.15 | alisertib -0.016 | [9] 0.054 | gefitinib 0.155

MLLT11 (UniProt Q13015)
UniProt Q13015, sequence (Q13015 whole entry, looked up): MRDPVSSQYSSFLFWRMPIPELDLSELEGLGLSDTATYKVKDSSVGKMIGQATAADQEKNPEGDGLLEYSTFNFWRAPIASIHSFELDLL
inactive: vemurafenib -0.054 | [1] -0.048 | barasertib 0.143 | [2] -0.199 | volasertib 0.1 | [3] 0.05 | [4] -0.01 | [5] -0.049 | saracatinib 0.118 | sotrastaurin -0.04 | alvocidib 0.056 | Tubastatin A -0.052 | [6] 0.108 | defactinib 0.086 | [7] -0.019 | encorafenib 0.138 | [8] 0.099 | alisertib 0.115 | [9] 0.067 | gefitinib 0.023

LIMS1 isoform 3 (UniProt P48059)
inactive: vemurafenib -0.055 | [1] -0.006 | barasertib 0.014 | [2] 0.008 | volasertib 0.024 | [3] -0.002 | [4] -0.005 | [5] 0.045 | saracatinib 0.014 | sotrastaurin -0.162 | alvocidib -0.014 | Tubastatin A 0.034 | [6] 0.017 | defactinib 0.048 | [7] 0.02 | encorafenib 0.004 | [8] -0.118 | alisertib 0.011 | [9] -0.003 | gefitinib -0.097

KNOP1 (UniProt Q1ED39)
inactive: vemurafenib -0.285 | [1] 0.026 | barasertib -0.014 | [2] 0.315 | volasertib 0.056 | [3] -0.161 | [4] 0.016 | [5] 0.012 | saracatinib -0.029 | sotrastaurin -0.063 | alvocidib -0.004 | Tubastatin A 0.151 | [6] 0.062 | [7] 0.337 | encorafenib -0.023 | [8] 0.022 | alisertib -0.065 | [9] 0.097 | gefitinib -0.03
active: defactinib 0.413

MRPL12 (UniProt P52815)
active: [4] -0.412
inactive: vemurafenib 0.01 | [1] -0.026 | barasertib 0.181 | [2] 0.036 | volasertib 0.103 | [3] -0.019 | [5] -0.032 | saracatinib 0.004 | sotrastaurin 0.015 | alvocidib 0.066 | Tubastatin A 0.117 | [6] 0.06 | defactinib 0.096 | [7] 0.037 | encorafenib 0.003 | [8] -0.079 | alisertib 0.115 | [9] -0.01 | gefitinib -0.153

LRWD1 (UniProt Q9UFC0)
inactive: vemurafenib 0.009 | [1] -0.013 | barasertib -0.021 | [2] -0.016 | volasertib -0.017 | [3] 0.023 | [4] -0.003 | [5] 0.036 | saracatinib 0.025 | sotrastaurin 0.03 | alvocidib 0.027 | Tubastatin A -0.2 | [6] -0.049 | defactinib 0.059 | [7] -0.051 | encorafenib 0.01 | [8] 0.11 | alisertib -0.001 | [9] 0.017 | gefitinib -0.024

MORC2 (UniProt Q9Y6X9)
UniProt Q9Y6X9, sequence (Q9Y6X9 whole entry, looked up): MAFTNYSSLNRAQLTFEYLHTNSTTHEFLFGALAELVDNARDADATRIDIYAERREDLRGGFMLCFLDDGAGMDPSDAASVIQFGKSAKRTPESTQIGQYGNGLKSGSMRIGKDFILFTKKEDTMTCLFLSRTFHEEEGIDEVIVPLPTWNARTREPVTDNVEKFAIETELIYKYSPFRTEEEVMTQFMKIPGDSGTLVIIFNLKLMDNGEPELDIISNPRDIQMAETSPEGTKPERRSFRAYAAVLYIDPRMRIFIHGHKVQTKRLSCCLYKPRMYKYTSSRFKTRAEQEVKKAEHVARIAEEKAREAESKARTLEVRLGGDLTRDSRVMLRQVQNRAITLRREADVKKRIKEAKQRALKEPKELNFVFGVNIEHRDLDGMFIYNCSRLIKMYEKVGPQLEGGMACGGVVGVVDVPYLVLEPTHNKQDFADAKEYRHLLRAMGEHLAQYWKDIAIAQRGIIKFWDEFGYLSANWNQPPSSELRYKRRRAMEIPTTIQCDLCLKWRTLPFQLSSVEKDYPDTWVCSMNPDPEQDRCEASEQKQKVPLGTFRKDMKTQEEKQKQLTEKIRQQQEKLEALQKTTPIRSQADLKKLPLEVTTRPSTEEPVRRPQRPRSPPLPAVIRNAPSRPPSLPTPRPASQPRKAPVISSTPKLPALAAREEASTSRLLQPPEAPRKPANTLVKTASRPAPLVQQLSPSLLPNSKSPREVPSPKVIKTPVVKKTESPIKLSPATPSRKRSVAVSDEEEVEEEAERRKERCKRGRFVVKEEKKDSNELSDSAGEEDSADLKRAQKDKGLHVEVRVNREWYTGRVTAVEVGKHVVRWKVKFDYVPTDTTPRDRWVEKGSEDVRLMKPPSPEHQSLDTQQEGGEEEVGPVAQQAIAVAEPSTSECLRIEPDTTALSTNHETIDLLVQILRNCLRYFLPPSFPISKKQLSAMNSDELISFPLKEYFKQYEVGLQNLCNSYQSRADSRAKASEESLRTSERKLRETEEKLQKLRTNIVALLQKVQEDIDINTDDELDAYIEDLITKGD
inactive: vemurafenib 0.049 | [1] 0.01 | barasertib 0.054 | [2] 0.022 | volasertib 0.002 | [3] -0.006 | [4] -0.041 | [5] 0.008 | saracatinib 0.042 | sotrastaurin 0.037 | alvocidib 0.018 | Tubastatin A -0.095 | [6] 0 | defactinib 0.013 | [7] -0.012 | encorafenib 0.02 | [8] 0.025 | alisertib 0.001 | [9] -0.008 | gefitinib -0.02

MLST8 (UniProt Q9BVC4)
inactive: vemurafenib 0.025 | [1] 0.029 | barasertib 0.074 | [2] 0.026 | volasertib -0.009 | [3] 0.023 | [4] -0.03 | [5] 0.012 | saracatinib 0.075 | sotrastaurin -0.045 | alvocidib 0.009 | Tubastatin A -0.072 | [6] -0.059 | defactinib -0.023 | [7] -0.059 | encorafenib -0.012 | [8] 0.038 | alisertib -0.016 | [9] -0.01 | gefitinib -0.004

MAPKAPK2 (UniProt P49137)
UniProt P49137, sequence (P49137 whole entry, looked up): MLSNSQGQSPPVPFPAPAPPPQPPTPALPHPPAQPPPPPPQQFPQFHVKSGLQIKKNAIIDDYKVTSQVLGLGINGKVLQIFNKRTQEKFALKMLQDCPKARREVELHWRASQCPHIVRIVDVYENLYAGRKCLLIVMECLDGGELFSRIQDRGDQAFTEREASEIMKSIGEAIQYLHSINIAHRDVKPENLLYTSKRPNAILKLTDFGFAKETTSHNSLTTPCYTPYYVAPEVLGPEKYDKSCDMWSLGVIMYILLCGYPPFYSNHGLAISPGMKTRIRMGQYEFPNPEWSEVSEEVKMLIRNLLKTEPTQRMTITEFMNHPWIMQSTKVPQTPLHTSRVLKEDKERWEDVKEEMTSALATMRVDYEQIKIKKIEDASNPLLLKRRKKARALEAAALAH
inactive: vemurafenib 0.011 | [1] -0.043 | barasertib 0 | [2] -0.015 | volasertib -0.032 | [3] 0.009 | [4] -0.032 | [5] 0.002 | saracatinib -0.037 | sotrastaurin -0.015 | alvocidib 0.069 | Tubastatin A -0.078 | [6] 0.077 | defactinib -0.059 | [7] 0.025 | encorafenib -0.026 | [8] 0.046 | alisertib -0.023 | [9] 0.114 | gefitinib -0.013

MBLAC2 (UniProt Q68D91)
inactive: vemurafenib -0.069 | [1] -0.006 | barasertib 0.013 | [2] -0.042 | volasertib 0.002 | [3] 0.008 | [4] 0.036 | [5] 0.078 | saracatinib -0.042 | sotrastaurin 0.016 | alvocidib -0.011 | Tubastatin A 0.033 | [6] 0.041 | defactinib 0.059 | [7] -0.096 | encorafenib 0.06 | [8] -0.003 | alisertib 0.005 | [9] 0.013 | gefitinib 0.033

MARK1 (UniProt Q9P0L2)
UniProt Q9P0L2, sequence (Q9P0L2 whole entry, looked up): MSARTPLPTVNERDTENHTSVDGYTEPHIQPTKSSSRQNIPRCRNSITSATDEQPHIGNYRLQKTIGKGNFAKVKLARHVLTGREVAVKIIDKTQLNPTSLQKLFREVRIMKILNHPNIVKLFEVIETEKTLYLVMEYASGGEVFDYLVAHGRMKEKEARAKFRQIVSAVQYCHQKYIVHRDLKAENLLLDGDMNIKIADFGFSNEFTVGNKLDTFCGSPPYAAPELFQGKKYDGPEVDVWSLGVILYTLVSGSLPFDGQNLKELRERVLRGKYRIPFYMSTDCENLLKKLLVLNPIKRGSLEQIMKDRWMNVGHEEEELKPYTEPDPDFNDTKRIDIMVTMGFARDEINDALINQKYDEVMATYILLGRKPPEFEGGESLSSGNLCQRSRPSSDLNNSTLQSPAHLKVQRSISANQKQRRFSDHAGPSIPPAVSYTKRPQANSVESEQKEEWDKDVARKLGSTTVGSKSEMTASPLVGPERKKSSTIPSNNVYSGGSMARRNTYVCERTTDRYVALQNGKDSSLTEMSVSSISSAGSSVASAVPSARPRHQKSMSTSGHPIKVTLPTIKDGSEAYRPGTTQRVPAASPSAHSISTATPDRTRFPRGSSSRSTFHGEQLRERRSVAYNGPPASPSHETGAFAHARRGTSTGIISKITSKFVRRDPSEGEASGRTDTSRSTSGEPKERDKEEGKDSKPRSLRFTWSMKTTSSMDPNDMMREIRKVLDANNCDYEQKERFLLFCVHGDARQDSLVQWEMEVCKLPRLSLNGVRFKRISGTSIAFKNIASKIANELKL
inactive: vemurafenib -0.006 | [1] 0.064 | barasertib -0.038 | [2] -0.045 | volasertib -0.019 | [3] -0.018 | [4] -0.06 | [5] -0.241 | saracatinib 0.021 | sotrastaurin -0.17 | alvocidib -0.053 | Tubastatin A -0.087 | [6] -0.27 | defactinib -0.267 | [7] 0.072 | encorafenib 0.075 | [8] 0.226 | alisertib -0.007 | [9] -0.134 | gefitinib -0.004

MRPL46 (UniProt Q9H2W6)
active: [4] 0.523
inactive: vemurafenib 0.058 | [1] -0.001 | barasertib -0.015 | [2] 0.115 | volasertib 0.044 | [3] 0.064 | [5] -0.029 | saracatinib 0.024 | sotrastaurin 0.032 | alvocidib 0.125 | Tubastatin A -0.097 | [6] 0.28 | defactinib 0.051 | [7] 0.058 | encorafenib -0.032 | [8] 0 | alisertib 0.02 | [9] -0.045 | gefitinib 0.041

LYAR (UniProt Q9NX58)
inactive: vemurafenib 0.011 | [1] 0.005 | barasertib -0.024 | [2] 0.005 | volasertib 0.003 | [3] -0.027 | [5] -0.128 | saracatinib 0.028 | sotrastaurin -0.039 | alvocidib 0.072 | Tubastatin A 0.018 | [6] 0.006 | defactinib 0.014 | [7] -0.002 | encorafenib -0.005 | [8] 0.021 | alisertib 0.005 | [9] -0.001 | gefitinib -0.043
active: [4] 0.312

MAPK3 (UniProt P27361)
active: [6] 0.29
inactive: vemurafenib 0.013 | [1] -0.024 | barasertib -0.026 | [2] 0.01 | volasertib -0.011 | [3] -0.031 | [4] 0 | [5] 0.026 | saracatinib 0 | sotrastaurin -0.017 | alvocidib 0.018 | Tubastatin A 0.037 | defactinib 0.061 | [7] 0.079 | encorafenib -0.035 | [8] 0.05 | alisertib -0.028 | [9] 0.052 | gefitinib -0.018
